Hits are enriched below; roughly 6.2% of the tested compounds scored in any of these assays.
H9c2 protect: cardioprotection against H2O2-induced cell death, primary screen, uHTS, H9c2 cells, ATPLite luminescence. H9c2 cardiomyocytes, H2O2 injury protection, 2 h. protection from H2O2 cell death, % at 20 µM. hit rate 0.63% among 360,000. AID 588492, 2011;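 active = compounds giving at least 50% protection of heart cells from peroxide-induced death in the single-dose screen, raw or plate-pattern-corrected value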
NTR1 ag: agonists of human NTR1, primary screen, imaging, U2OS cells, beta-arrestin-GFP, high content; NTR1-U2OS beta-arrestin-GFP spot imaging, agonist mode; Neurotensin receptor type 1 (Homo sapiens), P30989; activation, % at 20 µM; hit rate 0.17% among 330,000; AID 493036, 2011;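 active = activation at or above 40% of the spot to cytoplasm intensity ratio, with at least 20 cells analyzed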
Target sequence (P30989 whole entry, looked up): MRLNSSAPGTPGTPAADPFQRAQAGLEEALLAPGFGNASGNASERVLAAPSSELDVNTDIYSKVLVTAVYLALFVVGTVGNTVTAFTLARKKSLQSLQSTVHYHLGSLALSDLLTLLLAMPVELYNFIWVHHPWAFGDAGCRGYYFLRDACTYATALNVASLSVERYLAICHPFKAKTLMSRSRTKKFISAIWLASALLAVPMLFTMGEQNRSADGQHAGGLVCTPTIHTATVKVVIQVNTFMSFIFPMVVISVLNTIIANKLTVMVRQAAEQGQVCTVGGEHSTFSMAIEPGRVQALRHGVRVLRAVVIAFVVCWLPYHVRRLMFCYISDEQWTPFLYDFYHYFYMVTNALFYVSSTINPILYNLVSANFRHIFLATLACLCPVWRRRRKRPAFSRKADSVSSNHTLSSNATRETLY
AHR act: AHR activators, primary screen, cell-based, luminescence, luciferase reporter, human; Aryl hydrocarbon receptor (Homo sapiens), P35869; AHR-responsive luciferase reporter cells; activation, % at 5 µM; hit rate 2.5% among 320,000; AID 2796, 2010; in the data active = activation above about 47%
Mot1-301 SUMO: yeast Mot1-301 growth rescue at high temperature, primary screen, SUMOylation pathway inhibitor project, S. cerevisiae, ATP luminescence, 38.5C; growth rescue, % at 18.8 µM; hit rate 1% among 320,000; S. cerevisiae Mot1-301 growth rescue; percent above DMSO median, 100 means doubled;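 active = every valid replicate shows activation above 250% relative to neutral control wells; inactive = the rest, any valid replicate at or below 250%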
AI-2 QS mod: Vibrio harveyi AI-2 quorum sensing modulators, primary screen, JMH597 strain, luminescence/OD600 ratio; Vibrio harveyi JMH597 AI-2 luminescence/OD600 ratio, 9 h; hits give low values; strain lacks LuxN and CqsS sensors; 0 = neutral-control median; activity change, % at 7.5 µM; hit rate 0.4% among 300,000; AID 2094, 2009; in the data active = activity change below about -75%, passing the limit was not always enough;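 note: luminescence divided by OD600 gain over 9 h not by final OD600 alone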
GRIN3A LBD mod: binders of NR3A ligand-binding domain, primary screen, biophysical, differential scanning fluorimetry, uHTS | NR3A LBD differential scanning fluorimetry, Tm shift; 0% = protein alone, 100% = glycine-bound protein | Tm shift relative to glycine control, % at 25 µM | hit rate 2.5% among 340,000 | AID 1259313, 2017;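 active = melting temperature shift of at least 10% of the positive control shift, at one fixed dose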
Mot1 SUMO dose: growth restoration of Mot1-301 yeast on galactose, dose response, SUMO pathway inhibitor project, whole organism, S. cerevisiae, ATP luminescence, cherry-picked samples; shares compounds with Mot1-301 SUMO; S. cerevisiae Mot1-301 galactose growth, 24 h; -100 = growth of slx-deleted rescue strain; growth activity, percent, % at 42 µM; 2,300 tested, under 10 active; AID 493004, 2010;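 active = Signal drops as the depositor expects, and the fitted half-maximal dose is no more than ten times the top valid tested dose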;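 note: more negative values mean stronger growth rescue toward the control strain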
Hits are given with their value; . = inactive; / = no result given; + = active, no number.

SMILES	H9c2 protect	NTR1 ag	AHR act	Mot1-301 SUMO	AI-2 QS mod	GRIN3A LBD mod	Mot1 SUMO dose
O=C(NNC(=O)c1csc(N2CCOCC2)n1)c1ccc(Cl)nc1	.	.	.	451.8	/	.	.
CCN(CC)CCNC(=O)CCn1c(=S)[nH]c2cc3c(cc2c1=O)OCO3	.	.	.	+	.	.	.
O=C(N/N=C/C(Br)=C/c1ccccc1)c1n[nH]c2c1CCC2	.	.	.	508	.	.	.
CCc1nc2ccc(C(=O)NCCN3CCOCC3)cn2c1N(C)Cc1ccc(OC)cc1	.	/	/	/	/	/	/
CCCn1c(=O)n(C)c(=O)c2c(SC(C)C(=O)NCC3CCCO3)nc(CC(C)C)nc21 (stereo not given)	.	.	.	.	.	.	/
COc1ccccc1CNC(=O)CCC(=O)Nc1nnc(C(C)C)s1	.	.	.	928.4	.	.	.
COC(=O)[C@@]12CCCCN1[C@H](c1ccc(-c3cccc(Cl)c3)c(OC)c1)[C@H]1C(=O)N(C)C(=O)[C@H]12	.	.	.	766	.	.	.
O=C(COC(=O)c1ccccc1SCC(=O)N1CCCC1)NC1CCCCC1	.	.	.	792	.	.	.
CCOc1ccc(C(=O)NC(C(=O)N2CCC2)C(C)C)cc1 (stereo not given)	.	.	/	/	/	.	/
Nc1cc(Cl)ccc1N1CCOCC1	.	.	.	465	.	.	.
COC(=O)C1CCN(C(=O)COc2ccc(S(=O)(=O)N3CCOCC3)cc2Cl)CC1	.	.	.	.	/	.	/
Cc1ccc(C)c(NC(=O)NCc2ccccn2)c1	.	.	.	.	.	.	/
COc1ccccc1NS(=O)(=O)c1ccc(C(=O)N2CCN(c3ccccn3)CC2)cc1	.	.	.	.	/	.	/
c1ccc2cc(C3CCCCC3)ncc2c1	.	.	.	738	/	.	.
N#Cc1ccc(Oc2ccc(S(=O)(=O)N3CCCCC3)cn2)cc1	.	.	.	764	.	.	.
COc1ccc(OC)c(Nc2nc(-c3ccccc3O)nc3ccccc23)c1	.	.	.	.	.	.	/
CCn1nc(C(=O)OCc2cccc(S(=O)(=O)N(C)C)c2)c2ccccc2c1=O	.	.	.	849.8	.	.	.
Cc1cc(=O)[nH]c2c1c(-c1ccccc1)nn2C	.	.	.	.	.	.	/
COc1ccccc1CNC(=O)C1CCC(CNS(=O)(=O)c2ccc(C)cc2)CC1 (stereo not given)	.	.	.	625.2	.	.	.
CCOC(=O)c1ccc(CN(Cc2ccccc2)S(=O)(=O)c2cccc([N+](=O)[O-])c2)cc1	.	.	.	.	.	.	/
O=C(OCCCOC(=O)c1ccccc1O)c1ccccc1O	/	.	.	.	.	/	/
Cc1ccc(/C(N)=N/OC(=O)/C=C/c2ccccc2)cc1	.	.	.	840	.	.	.
COc1ccc(NC(=O)CSc2n[nH]c(-c3ccco3)n2)cc1	.	.	.	.	.	.	/
COc1ccccc1N1CCN(C(=O)C2CCN(S(=O)(=O)c3ccc(C)cc3)CC2)CC1	.	.	.	989	.	.	.
CSc1ccc(CCNC(=O)C2CCCN(S(=O)(=O)N3CCOCC3)C2)cc1 (stereo not given)	.	.	.	564	.	.	.
SMILES	H9c2 protect	NTR1 ag	AHR act	Mot1-301 SUMO	AI-2 QS mod	GRIN3A LBD mod	Mot1 SUMO dose
CCC(=O)N1CCN(C(C)=O)C1c1ccccc1 (stereo not given)	.	.	.	.	.	.	/
Cc1nc(-c2cccc(S(=O)(=O)N3CCOCC3)c2)cs1	.	.	.	730	.	.	.
CCCOc1ccc(N2C(=O)CC(N3CCC(C(=O)OCC)CC3)C2=O)cc1 (stereo not given)	.	.	.	772	.	.	.
COC(=O)[C@@]12CCCCN1[C@H](c1ccc(-c3ccc(C(C)=O)cc3)cc1)[C@@H]1C(=O)N(C)C(=O)[C@@H]12	.	.	.	737	.	.	.
Cc1ccc(Oc2ccc(OCC(=O)Nc3ccncc3)cc2)cc1	.	.	.	378	/	/	.
Cc1cc(Cl)ccc1-c1nc(NCc2ccccc2)nc2ccsc12	.	/	/	/	/	/	/
CC(=O)Nc1ccc(-c2csc(NC(=O)C3CC(=O)N(c4ccc5c(c4)OCCO5)C3)n2)cc1 (stereo not given)	.	.	.	508.0	.	.	.
CN(C)c1ccc(NC(=O)CSc2nc(N)c(C(=O)Nc3ccc(N(C)C)cc3)s2)cc1	.	.	.	466	.	.	.
Cc1ccc(NC(=O)CCN2C(=O)NC(C)(C)C2=O)cc1F	.	.	/	/	/	.	/
CSc1ccc(CNC(=O)C2(C)CCN2C(C)C)cc1 (stereo not given)	.	/	/	/	/	/	/
COc1ccc(C)cc1NC(=O)C1CCN(S(=O)(=O)c2ccc3c(c2)NC(=O)CO3)CC1	.	.	.	.	.	.	/
C=CCn1c(=O)c(C(=O)Nc2ncccc2C)c(O)c2ccccc21	.	/	/	/	/	/	/
Cc1ccc([C@H]2C(C(=O)O)=CC[C@@H](c3ccc4c(c3)OCO4)N2S(=O)(=O)c2ccc(C)cc2)cc1	.	.	.	/	/	.	/
CCOC(=O)C1=C(COC(=O)/C=C/c2ccc(O)c(OC)c2)NC(=O)NC1C (stereo not given)	.	.	.	.	/	.	/
CS(=O)(=O)N(CC(O)Cn1c2ccccc2c2ccccc21)c1ccccc1 (stereo not given)	.	.	.	.	.	.	/
CC(C)c1nc2n[nH]c(N)c2c2c1CCC2	.	.	.	408	.	.	.
Cc1ccc(O)c(C(=O)CC(=O)c2cccc(F)c2)c1	.	.	.	538.4	.	.	.
CCCN1CCN(CCCNC(=O)CCn2nc(-c3ccccc3)ccc2=O)CC1	.	.	.	565	.	.	.
Cc1ccc(CNC(=O)CCn2cc(-c3ccc(C)cc3)nc2CCN)cc1	.	.	.	+	/	.	.
Cc1cc(OCC(=O)NCC2CCC(C(=O)O)CC2)c2c(C)c(C)c(=O)oc2c1 (stereo not given)	.	.	.	358.5	.	.	.
O=P(c1ccccc1)(c1ccccc1)C(O)c1cccs1 (stereo not given)	.	/	/	/	/	/	/
COc1ccccc1C(=O)NCCNc1ccc([N+](=O)[O-])cc1Cl	.	.	.	456	.	.	.
